Data published in PubChem BioAssay (NCI).
About 79,000 compounds went through this panel and 15% of them were active in at least one assay; those are over-represented in the sample as a whole. Calls of active or inactive are those of the source. Cut-off read from the data, not from the text of the source: active = growth inhibition above about 70%; inactive = the rest.

Assays:
[1] = NCI Yeast Anticancer Drug Screen. Data for the rad50 strain (AID 155);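 note: 0% = growth of vehicle-only cultures of the same strain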; conditions: S. cerevisiae rad50 strain growth inhibition, active compounds read high
Outline: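 A DNA repair-deficient yeast mutant serves as the test organism; compound-induced growth inhibition is calculated against vehicle-treated cells.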

[2] = NCI Yeast Anticancer Drug Screen. Data for the mec2-1 strain (AID 157); conditions: S. cerevisiae mec2-1 strain, active compounds read high
Outline: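 Test agents were screened against the mec2-1 yeast strain, with defined DNA repair or cell cycle alteration. Growth was scored as inhibition against vehicle-only controls.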

[3] = NCI Yeast Anticancer Drug Screen. Data for the sgs1 mgt1 strain (AID 161);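 note: 0% = growth of cultures given vehicle only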; conditions: S. cerevisiae sgs1 mgt1 strain, active compounds read high
Outline: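 Mutant yeast exposed to compound; growth scored against vehicle-only wells.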

[4] = NCI Yeast Anticancer Drug Screen. Data for the cln2 rad14 strain (AID 165);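 note: 0% = growth equal to vehicle treated cultures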; conditions: S. cerevisiae cln2 rad14 strain, active compounds read high
Outline: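 Growth of compound-exposed yeast (cln2 rad14 genotype) measured and expressed as inhibition relative to vehicle.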

[5] = NCI Yeast Anticancer Drug Screen. Data for the bub3 strain (AID 167); conditions: S. cerevisiae bub3 mutant strain, active compounds read high
Outline: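 Inhibition values come from growth of compound-treated mutant yeast normalised to vehicle-treated controls.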

[6] = NCI Yeast Anticancer Drug Screen. Data for the mlh1 rad18 strain (AID 175); conditions: S. cerevisiae mlh1 rad18 strain growth inhibition, active compounds read high
Outline: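 In this whole-cell yeast screen, a strain with altered DNA damage repair is challenged with compound, and its growth is measured against matched vehicle-treated controls.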

[7] = at 5.0 µM (retest, dose inferred, filed as 0.5)
[8] = at 50.0 µM (retest, dose inferred, filed as 5.0)

Measured: growth inhibition

CC/C(=C\c1cccc(OC)c1)c1ccncc1
active: [1]; [8] 84% | [1]; at 50.0 µM 94.7% | [2]; [8] 92% | [2]; at 50.0 µM 94.2% | [3]; [8] 91% | [3]; at 50.0 µM 95.3% | [4]; [8] 81% | [4]; at 50.0 µM 90.3% | [5]; [8] 89% | [5]; at 50.0 µM 94.8% | [6]; [8] 87% | [6]; at 50.0 µM 93.9%
inactive: [1]; [7] 17% | [2]; [7] 12% | [3]; [7] 40% | [4]; [7] 14% | [5]; [7] 35% | [6]; [7] 32%

COC(=O)c1nc(=S)[nH]c(C(=O)OC)c1C(=O)C(C)(C)C
inactive: [1]; [7] 6% | [1]; [8] 24% | [1]; at 50.0 µM -6.8% | [2]; [7] 4% | [2]; [8] 18% | [2]; at 50.0 µM -10.4% | [3]; [7] 11% | [3]; [8] 22% | [3]; at 50.0 µM -21.9% | [4]; [7] 5% | [4]; [8] 22% | [4]; at 50.0 µM 45.6% | [5]; [7] 5% | [5]; [8] 26% | [5]; at 50.0 µM -25.2% | [6]; [7] 9% | [6]; [8] 20% | [6]; at 50.0 µM 4.75%

C/C(=N/NC(=S)N1CCCCC1)c1cccc(/C(C)=N\NC(=S)N2CCCCC2)n1
inactive: [1]; [7] -13% | [2]; [7] -1% | [3]; [7] 6% | [4]; [7] -10% | [5]; [7] 8% | [6]; [7] -3%
active: [1]; [8] 93% | [1]; at 50.0 µM 74.2% | [2]; [8] 95% | [2]; at 50.0 µM 88% | [3]; [8] 96% | [3]; at 50.0 µM 74.7% | [4]; [8] 94% | [4]; at 50.0 µM 87.3% | [5]; [8] 94% | [5]; at 50.0 µM 90% | [6]; [8] 95% | [6]; at 50.0 µM 88.2%

COc1ccc(CCCCI)cc1
inactive: [1]; [7] -4% | [2]; [7] -14% | [3]; [7] -6% | [4]; [7] 2% | [5]; [7] 0% | [6]; [7] 16%
active: [1]; [8] 95% | [1]; at 50.0 µM 94.6% | [2]; [8] 94% | [2]; at 50.0 µM 95.2% | [3]; [8] 97% | [3]; at 50.0 µM 94.2% | [4]; [8] 97% | [4]; at 50.0 µM 96.4% | [5]; [8] 96% | [5]; at 50.0 µM 97% | [6]; [8] 98% | [6]; at 50.0 µM 96.9%

CC(=O)OC1CCC(C(C)(C)C)C(C)C1 (stereo not given)
inactive: [1]; [7] 3% | [1]; [8] 43% | [1]; at 50.0 µM 11.4% | [2]; [7] 5% | [2]; at 50.0 µM 45.5% | [3]; [7] 6% | [3]; [8] 42% | [3]; at 50.0 µM 43.4% | [4]; [7] 2% | [4]; [8] 68% | [4]; at 50.0 µM 9.55% | [5]; [7] -4% | [5]; [8] 67% | [5]; at 50.0 µM 32.9% | [6]; [7] 3% | [6]; [8] 47% | [6]; at 50.0 µM 29.5%
active: [2]; [8] 70%

C=C1CC(COc2ccc3c(C)cc(=O)oc3c2)(c2ccccc2)OC1=O (stereo not given)
inactive: [1]; [7] 32% | [1]; [8] 8% | [1]; at 50.0 µM 36% | [2]; [7] -6% | [2]; [8] 17% | [2]; at 50.0 µM 27% | [3]; [7] 17% | [3]; [8] 32% | [3]; at 50.0 µM 59.6% | [4]; [7] -20% | [4]; [8] -6% | [4]; at 50.0 µM 32% | [5]; [7] 32% | [5]; [8] 30% | [5]; at 50.0 µM 30.2% | [6]; [7] -10% | [6]; [8] 22% | [6]; at 50.0 µM 41.6%

Cc1cc2nc3c(C)c4ccccc4c(C)n3c2cc1C
inactive: [2]; [7] 69% | [3]; [8] 50%
active: [1]; [7] 82% | [1]; [8] 93% | [1]; at 50.0 µM 80.8% | [2]; [8] 96% | [2]; at 50.0 µM 87.8% | [3]; [7] 72% | [3]; at 50.0 µM 85.3% | [4]; [7] 73% | [4]; [8] 94% | [4]; at 50.0 µM 83.4% | [5]; [7] 75% | [5]; [8] 94% | [5]; at 50.0 µM 86.4% | [6]; [7] 81% | [6]; [8] 95% | [6]; at 50.0 µM 79.3%

c1ccc(-c2cc(Nc3ccc4c(c3)OCO4)c3cc(C4CCCCC4)ccc3n2)cc1
inactive: [1]; [7] 10% | [2]; [7] 6% | [3]; [7] 27% | [4]; [7] -8% | [4]; at 50.0 µM 60.4% | [5]; [7] 4% | [5]; at 50.0 µM 41.2% | [6]; [7] 7%
active: [1]; [8] 95% | [1]; at 50.0 µM 79% | [2]; [8] 96% | [2]; at 50.0 µM 83.9% | [3]; [8] 97% | [3]; at 50.0 µM 96.7% | [4]; [8] 93% | [5]; [8] 96% | [6]; [8] 94% | [6]; at 50.0 µM 98.2%

Cc1[nH]n(C(N)=S)c(=O)c1N=Nc1ccc([N+](=O)[O-])cc1
inactive: [1]; [7] -19% | [1]; [8] 35% | [2]; [7] -4% | [2]; [8] 27% | [2]; at 50.0 µM 51.2% | [3]; [7] -4% | [3]; [8] 66% | [4]; [7] -13% | [4]; [8] 33% | [4]; at 50.0 µM 7.5% | [5]; [7] -12% | [5]; [8] 54% | [5]; at 50.0 µM 51.8% | [6]; [7] -6% | [6]; [8] 48%
active: [1]; at 50.0 µM 91.5% | [3]; at 50.0 µM 88.2% | [6]; at 50.0 µM 93.4%

S=C1C(=Nc2ccccc2)N(c2ccccc2)/C(=N\c2cccc[n+]2Cc2ccccc2)N1c1ccccc1
inactive: [1]; [7] -17% | [2]; [7] -10% | [3]; [7] -1% | [4]; [7] -17% | [4]; [8] 48% | [5]; [7] -20% | [6]; [7] -23%
active: [1]; [8] 89% | [1]; at 50.0 µM 96.6% | [2]; [8] 99% | [2]; at 50.0 µM 97.9% | [3]; [8] 72% | [3]; at 50.0 µM 98.7% | [4]; at 50.0 µM 94.5% | [5]; [8] 85% | [5]; at 50.0 µM 98% | [6]; [8] 96% | [6]; at 50.0 µM 98.2%
